# Measurements from PubChem BioAssay (NCATS).
# “And” between values parts separate entries of the source, which are not always exact repeats. Equal values may be shown once. Inconclusive results are not listed. Where a call stands in place of a potency, no number is given. Some compounds were tested as several samples or in several runs, with calls that do not always agree. The source made the active and inactive calls. Unless noted, the call rests on the fitted dose curve; in most records, active means well fitted curve in the direction sought with a large enough effect; inconclusive means small, poorly fitted or top-dose-only effect, or another doubt; inactive means no such curve, though single readings can be large; an effect the other way counts as inactive or inconclusive.
# Key:
# [1] = molecular target: Papain (Carica papaya) (UniProt P00784); test: Primary qHTS assay for inhibitors of the protease papain (AID 1645873);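 further: papain turnover of Z-FR-AMC read as the AMC fluorescence gain over 10 min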; further: potency means the concentration at half of the fitted maximal effect
# Papain (Carica papaya), sequence (P00784 whole entry, looked up, the tested form may be a part): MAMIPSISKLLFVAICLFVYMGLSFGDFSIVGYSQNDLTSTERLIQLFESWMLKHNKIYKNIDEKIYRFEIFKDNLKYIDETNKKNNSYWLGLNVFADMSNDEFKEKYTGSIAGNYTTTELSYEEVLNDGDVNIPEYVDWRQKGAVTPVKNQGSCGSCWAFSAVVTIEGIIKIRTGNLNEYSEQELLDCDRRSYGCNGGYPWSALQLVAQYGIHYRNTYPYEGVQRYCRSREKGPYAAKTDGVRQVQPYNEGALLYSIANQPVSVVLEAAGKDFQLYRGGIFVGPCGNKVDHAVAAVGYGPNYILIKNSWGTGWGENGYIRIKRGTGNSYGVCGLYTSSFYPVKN
# [2] = Primary qHTS for inhibitors of nuclear receptor binding SET domain protein 2 (NSD2) in an isogenic RCH-ACV NSD2 p.E1099K mutant (9B) (AID 1645876); further: nearly all actives have a fitted effect of over 70% in size; further: potency means the concentration at half of the fitted maximal effect
# [3] = Primary qHTS for inhibitors of nuclear receptor binding SET domain protein 2 (NSD2) in an RCH-ACV wild type WT cells (2C) (AID 1645877); further: nearly all actives have a fitted effect of over 70% in size; further: potency means the concentration at half of the fitted maximal effect
# [4] = molecular target: N-terminal Xaa-Pro-Lys N-methyltransferase 1 (Homo sapiens) (UniProt Q9BV86); test: Confirmatory qHTS for Inhibitors of N-terminal methyltransferase 1 (NTMT1): MTaseGlo Assay (AID 1645874);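 further: luminescence from SAH made as NTMT1 methylates SPKRIA peptide using SAM; nearly all actives have a fitted effect of over 65% in size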
# N-terminal Xaa-Pro-Lys N-methyltransferase 1 (Homo sapiens), sequence (Q9BV86 whole entry, looked up): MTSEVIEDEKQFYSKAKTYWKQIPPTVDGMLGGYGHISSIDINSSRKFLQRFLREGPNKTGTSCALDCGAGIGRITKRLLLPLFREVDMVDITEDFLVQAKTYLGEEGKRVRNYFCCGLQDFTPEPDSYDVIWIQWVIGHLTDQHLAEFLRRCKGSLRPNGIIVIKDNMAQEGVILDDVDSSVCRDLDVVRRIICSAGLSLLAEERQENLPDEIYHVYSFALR
# Summary of the method: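 Luminescent MTase-Glo read-out of SAH. 125 nM NTMT1, 100 uM SAM, 1 uM SPKRIA substrate, 30 min RT reaction after 15 min compound preincubation. Normalized to no-enzyme and DMSO controls; Hill fit.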
# [5] = molecular target: Catechol O-methyltransferase (Homo sapiens) (UniProt P21964); test: Confirmatory Screen for Target Class Profiling of Small Molecule Inhibitors of Methyltransferases (AID 1745852; calls by dose curve; further: potency means the concentration at half of the fitted maximal effect); conditions: MTase-Glo luminescence, SAH detection, recombinant enzyme; measured here: COMT max response; stronger effect = lower value
# Catechol O-methyltransferase (Homo sapiens), sequence (P21964 whole entry, looked up): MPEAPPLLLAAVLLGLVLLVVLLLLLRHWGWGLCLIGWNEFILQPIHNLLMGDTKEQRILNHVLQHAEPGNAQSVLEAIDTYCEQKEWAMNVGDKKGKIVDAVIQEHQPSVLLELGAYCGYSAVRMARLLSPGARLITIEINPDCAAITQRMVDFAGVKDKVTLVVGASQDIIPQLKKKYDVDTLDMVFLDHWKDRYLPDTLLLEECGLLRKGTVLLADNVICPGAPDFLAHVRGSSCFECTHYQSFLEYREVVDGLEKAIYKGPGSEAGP
# [6] = molecular target: Guanidinoacetate N-methyltransferase (Homo sapiens) (UniProt Q14353); test: as above; conditions: MTase-Glo luminescence, SAH detection, recombinant enzyme; activity change, negative = inhibition: at 57.3 µM (top of the series)
# [7] = molecular target: Nicotinamide N-methyltransferase (Homo sapiens) (UniProt P40261); test: as above; conditions: MTase-Glo luminescence, SAH detection, recombinant enzyme; measured here: NNMT max response; stronger effect = lower value
# Nicotinamide N-methyltransferase (Homo sapiens), sequence (P40261 whole entry, looked up): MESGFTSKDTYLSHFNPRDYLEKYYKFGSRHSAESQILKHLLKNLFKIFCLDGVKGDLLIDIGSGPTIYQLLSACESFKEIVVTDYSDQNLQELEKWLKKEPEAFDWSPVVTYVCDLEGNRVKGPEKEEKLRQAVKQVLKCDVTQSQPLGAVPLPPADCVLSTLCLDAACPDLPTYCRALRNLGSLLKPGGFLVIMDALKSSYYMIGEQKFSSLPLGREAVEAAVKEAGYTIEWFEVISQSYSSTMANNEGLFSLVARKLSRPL
# [8] = molecular target: Phenylethanolamine N-methyltransferase (Homo sapiens) (UniProt P11086); test: as above; conditions: MTase-Glo luminescence, SAH detection, recombinant enzyme; measured here: PNMT max response; stronger effect = lower value
# Phenylethanolamine N-methyltransferase (Homo sapiens), sequence (P11086 whole entry, looked up): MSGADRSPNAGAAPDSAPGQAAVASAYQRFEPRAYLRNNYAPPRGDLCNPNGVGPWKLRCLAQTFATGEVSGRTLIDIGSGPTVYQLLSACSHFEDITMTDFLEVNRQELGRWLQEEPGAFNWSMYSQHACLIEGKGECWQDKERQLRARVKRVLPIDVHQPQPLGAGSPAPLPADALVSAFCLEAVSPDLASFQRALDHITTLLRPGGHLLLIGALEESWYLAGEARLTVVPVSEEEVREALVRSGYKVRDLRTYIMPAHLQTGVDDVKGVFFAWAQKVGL
smiles,measurement,setting,value
NC(=O)OCC(COC(N)=O)c1ccccc1,Potency,[1],inactive
same,Potency,[2],inactive
same,Potency,[3],inactive
CCc1cccc2c3c([nH]c12)C(CC)(CC(=O)O)OCC3 (stereo not given),Potency,[1],inactive
same,Potency,[2],inactive
same,Potency,[3],inactive
Cc1cnc(C(=O)NCCc2ccc(S(=O)(=O)NC(=O)NC3CCCCC3)cc2)cn1,Potency,[1],inactive
CC(C)NCC(O)COc1ccc(CCOCC2CC2)cc1 (stereo not given),Potency,[1],inactive
same,Potency,[2],inactive
same,Potency,[3],inactive
NCCc1cnc[nH]1,Potency,[1],inactive
same,Potency,[2],inactive
same,Potency,[3],inactive
COc1nc(C)nc(Cl)c1NC1=NCCN1,Potency,[1],inactive
same,Potency,[2],inactive
same,Potency,[3],inactive
CN1CCN2c3ccccc3Cc3ccccc3C2C1 (stereo not given),Potency,[1],inactive
Clc1ccc2c(c1)C(N1CCNCC1)=Nc1ccccc1O2,Potency,[1],inactive
same,Potency,[2],inactive
same,Potency,[3],inactive
CN(C)CCC=C1c2ccccc2C=Cc2ccccc21,Potency,[1],inactive
same,outcome,[4],inactive
same,Potency,[2],20.9 µM (active)
same,Potency,[3],23.5 µM (active)
same,activity,[5],7.28%
same,Potency,[6],0.0039 µM (active)
same,activity,[7],-9.28%
same,activity,[8],7.91%
COc1ccccc1OCCNCC(O)COc1cccc2[nH]c3ccccc3c12 (stereo not given),Potency,[1],inactive
CC(C(=O)O)c1cccc(C(=O)c2ccccc2)c1 (stereo not given),Potency,[1],inactive
NC(CO)C(=O)NNCc1ccc(O)c(O)c1O (stereo not given),Potency,[1],inactive
same,Potency,[2],26.3 µM (active)
NC(=O)NO,Potency,[1],inactive
same,Potency,[2],inactive
same,Potency,[3],inactive
Nc1ccn([C@H]2CC[C@@H](CO)O2)c(=O)n1,Potency,[1],inactive
CCC1(C)CC(=O)NC1=O (stereo not given),Potency,[1],inactive
same,outcome,[4],inactive
same,Potency,[2],inactive
same,Potency,[3],inactive
Nc1nc2c(ncn2COC(CO)CO)c(=O)[nH]1,Potency,[1],inactive
same,Potency,[2],inactive
same,Potency,[3],inactive
Clc1ccc2nsnc2c1NC1=NCCN1,Potency,[1],inactive
same,Potency,[2],inactive
same,Potency,[3],inactive
CN1C(C(=O)Nc2ccccn2)=C(O)c2ccccc2S1(=O)=O,Potency,[1],inactive
same,Potency,[2],inactive
same,Potency,[3],inactive
NCCCCCC(=O)O,Potency,[1],inactive
same,Potency,[2],inactive
same,Potency,[3],inactive
COc1cc2nc(N(C)CCCNC(=O)C3CCCO3)nc(N)c2cc1OC (stereo not given),Potency,[1],22.4 µM (active)
same,Potency,[2],inactive
same,Potency,[3],inactive
C[C@](N)(Cc1ccc(O)c(O)c1)C(=O)O,Potency,[1],inactive
same,Potency,[2],inactive
same,Potency,[3],inactive
CN(CCOc1ccc(NS(C)(=O)=O)cc1)CCc1ccc(NS(C)(=O)=O)cc1,Potency,[1],inactive
same,Potency,[2],inactive
same,Potency,[3],inactive
COc1ccccc1OCC(O)CN1CCN(CC(=O)Nc2c(C)cccc2C)CC1 (stereo not given),Potency,[1],inactive
same,Potency,[2],inactive
same,Potency,[3],inactive
O=c1c(-c2ccc(O)cc2)coc2cc(O)cc(O)c12,Potency,[1],inactive
same,Potency,[2],11.9 µM (active) and 13.5 µM (active)
same,Potency,[3],11.9 µM (active) and 10.8 µM (active)
O=C1N(c2ccccc2)c2ccccc2C1(Cc1ccncc1)Cc1ccncc1,Potency,[1],inactive
same,Potency,[2],inactive
same,Potency,[3],inactive
COc1cc2c(c(OC)c1OC)-c1ccc(OC)c(=O)cc1[C@@H](NC(C)=O)CC2,Potency,[1],inactive
same,Potency,[2],33.5 nM (active) and 33.2 nM (active)
same,Potency,[3],15 nM (active) and 26.3 nM (active)
Cc1cc(C(C)(C)C)c(O)c(C)c1CC1=NCCN1,Potency,[1],inactive
same,Potency,[2],inactive
same,Potency,[3],inactive
CC(C)Cc1ccc(C(C)C(=O)O)cc1 (stereo not given),Potency,[1],inactive
same,Potency,[2],inactive
same,Potency,[3],inactive
COc1ccc2[nH]cc(CCNC(C)=O)c2c1,Potency,[1],inactive
same,Potency,[2],inactive
same,Potency,[3],inactive
O=C(Nc1ccc([N+](=O)[O-])cc1Cl)c1cc(Cl)ccc1O,Potency,[1],inactive
same,Potency,[2],11.8 µM (active)
same,Potency,[3],11.8 µM (active)
Cc1cc(C(C)(C)C)cc(C)c1CC1=NCCN1,Potency,[1],inactive
same,Potency,[2],inactive and 20.9 µM (active)
same,Potency,[3],inactive and 18.6 µM (active)
NC12CC3CC(CC(C3)C1)C2,Potency,[1],inactive
same,Potency,[2],inactive
same,Potency,[3],inactive
CN(C)c1nc(N(C)C)nc(N(C)C)n1,Potency,[1],inactive
same,Potency,[2],inactive
same,Potency,[3],inactive
CC(C)(Oc1ccc(C2CC2(Cl)Cl)cc1)C(=O)O (stereo not given),Potency,[1],inactive
same,Potency,[2],inactive
same,Potency,[3],inactive
Cn1cnc2c1c(=O)[nH]c(=O)n2C,Potency,[1],inactive
same,Potency,[2],inactive
same,Potency,[3],inactive
CCOC(=O)c1ncn2c1CN(C)C(=O)c1cc(F)ccc1-2,Potency,[1],inactive
same,Potency,[2],inactive
same,Potency,[3],inactive
CC[N+](CC)(CC)CCOc1cccc(OCC[N+](CC)(CC)CC)c1OCC[N+](CC)(CC)CC,Potency,[1],inactive
same,Potency,[2],inactive
same,Potency,[3],inactive
Nc1nnc(-c2cccc(Cl)c2Cl)c(N)n1,Potency,[1],inactive
same,Potency,[2],inactive
same,Potency,[3],inactive
NS(=O)(=O)c1cc2c(cc1Cl)NCNS2(=O)=O,Potency,[1],inactive
same,Potency,[2],inactive
same,Potency,[3],inactive
CNCCCC12CCC(c3ccccc31)c1ccccc12,Potency,[1],inactive
same,Potency,[2],21.1 µM (active) and 20.9 µM (active)
same,Potency,[3],18.8 µM (active) and 20.9 µM (active)
